Measurements from PubChem BioAssay (NCATS).
Records with an inconclusive call do not appear. A call without a number means that no potency is given here. The source made the active and inactive calls. Calls come from the whole dose curve; as a rule, active = well fitted inhibition curve with a large enough effect; inconclusive = small, poorly fitted or top-dose-only effect; inactive = flat fitted curve, though single readings scatter.

Columns and labels:
Test in all cases: qHTS profiling for inhibitors of Plasmodium falciparum proliferation (AID 504749); note: nearly all actives have a fitted effect of over 60% in size
Settings in all cases: P. falciparum in erythrocytes, SYBR Green DNA, 72 h; series mostly up to 28.7 µM
CP268 = tested on: CP268
Procedure, shortened: (§1)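 Parasite proliferation within erythrocytes, 72 h exposure. Endpoint: SYBR Green I fluorescence after overnight lysis at room temperature. Controls: 0.29 uM artemisinin, DMSO.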

CP269 = tested on: CP269
Procedure, shortened: as §1

CP286 = tested on: CP286
Procedure, shortened: as §1

CP291 = tested on: CP291
Procedure, shortened: as §1

CP305 = tested on: CP305
Procedure, shortened: as §1

CP315 = tested on: CP315
Procedure, shortened: as §1

CP325 = tested on: CP325
Procedure, shortened: as §1

CP329 = tested on: CP329
Procedure, shortened: as §1

CP266 = tested on: CP266
Procedure, shortened: as §1

CP297 = tested on: CP297
Procedure, shortened: as §1
Potency is the fitted concentration of half-maximal effect.

Row | Compound | outcome (CP268) | outcome (CP269) | outcome (CP286) | outcome (CP291) | Potency (CP305) | outcome (CP315) | outcome (CP325) | outcome (CP329) | outcome (CP266) | Potency (CP297)
1 | CC1(C)O[C@H]2C[C@@H]3[C@H]4CCC5=CC(=O)C=C[C@]5(C)[C@@]4(F)[C@@H](O)C[C@]3(C)[C@]2(C(=O)CO)O1 | inactive | inactive | inactive | inactive | inactive | inactive | inactive | inactive |  | 
2 | O=C1NC(=O)C(c2ccccc2)(c2ccccc2)N1 | inactive | inactive | inactive | inactive | inactive |  | inactive | inactive | inactive | inactive
3 | O=c1[nH]cnc2c1ncn2[C@H]1CC[C@@H](CO)O1 | inactive | inactive | inactive | inactive | inactive | inactive | inactive | inactive | inactive | inactive
4 | C[C@@H](O)[C@H]1C(=O)N2C(C(=O)O)=C(S[C@@H]3CN[C@H](C(=O)N(C)C)C3)[C@H](C)[C@H]12 | inactive | inactive | inactive | inactive | inactive | inactive | inactive | inactive | inactive | inactive
5 | CCN1CCC[C@H]1CNC(=O)c1cc(S(N)(=O)=O)ccc1OC | inactive | inactive | inactive | inactive | inactive | inactive | inactive | inactive | inactive | inactive
6 | CN(C)CCC(c1ccccc1)c1ccccn1 (stereo not given) |  |  | inactive |  |  | inactive | inactive |  | inactive | 
7 | CCCNC(=O)NS(=O)(=O)c1ccc(Cl)cc1 | inactive | inactive | inactive | inactive | inactive | inactive | inactive | inactive | inactive | inactive
8 | CCN(CC)C(=O)c1ccc(O)c(OC)c1 | inactive | inactive | inactive | inactive | inactive | inactive | inactive | inactive | inactive | inactive
9 | O=C(O)Cc1cccc2ccccc12 | inactive | inactive | inactive | inactive | inactive | inactive | inactive | inactive | inactive | inactive
10 | CC(=O)O[C@]1(C(C)=O)CC[C@H]2[C@@H]3C=C(Cl)C4=CC(=O)[C@@H]5C[C@@H]5[C@]4(C)[C@H]3CC[C@@]21C |  |  |  |  |  | inactive |  | inactive |  | 
11 | O=C1NCC2(CCN(CCc3ccccc3)CC2)O1 | inactive | inactive | inactive | inactive | inactive | inactive | inactive | inactive | inactive | inactive
12 | Cc1cnc(C(=O)O)c[n+]1[O-] | inactive | inactive | inactive | inactive | inactive | inactive | inactive | inactive |  | inactive
13 | O=C1Nc2ccc(Cl)cc2C(C#CC2CC2)(C(F)(F)F)O1 (stereo not given) | inactive | inactive | inactive | inactive | inactive | inactive | inactive | inactive |  | 
14 | CC(=O)c1ccc(S(=O)(=O)NC(=O)NC2CCCCC2)cc1 | inactive | inactive | inactive | inactive | inactive | inactive | inactive | inactive | inactive | inactive
15 | O=C(O)c1cc(-c2ccccc2)nc2ccccc12 | inactive | inactive | inactive | inactive | inactive | inactive | inactive | inactive |  | inactive
16 | CCN(CC)CCOC(=O)c1ccc(N)cc1 | inactive | inactive | inactive | inactive | inactive | inactive | inactive | inactive | inactive | inactive
17 | C[N+](C)(C)CCCCCC[N+](C)(C)C | inactive | inactive | inactive | inactive | inactive | inactive | inactive | inactive | inactive | inactive

Row | Compound | outcome (CP268) | outcome (CP269) | outcome (CP286) | outcome (CP291) | Potency (CP305) | outcome (CP315) | outcome (CP325) | outcome (CP329) | outcome (CP266) | Potency (CP297)
18 | CCOC(=O)O[C@]1(C(=O)OCCl)CC[C@@H]2[C@H]3CCC4=CC(=O)C=C[C@]4(C)[C@@H]3[C@@H](O)C[C@@]21C | inactive | inactive | inactive | inactive |  | inactive | inactive | inactive |  | 16.9 µM (active)
19 | NC(N)=Nc1nc(CSCC/C(N)=N/S(N)(=O)=O)cs1 | inactive | inactive | inactive | inactive | inactive | inactive | inactive | inactive | inactive | inactive
20 | CC/C(=C(\c1ccccc1)c1ccc(OCCN(C)C)cc1)c1ccccc1 |  |  |  |  |  | inactive |  | inactive | inactive | inactive
21 | CCCCCN(C)CCC(O)(P(=O)(O)O)P(=O)(O)O | inactive | inactive | inactive | inactive | inactive | inactive | inactive | inactive | inactive | inactive
22 | CC1=C(/C=C/C(C)=C/C=C/C(C)=C/C(=O)Nc2ccc(O)cc2)C(C)(C)CCC1 |  |  |  |  | 15.1 µM (active) |  |  |  |  | 13.5 µM (active)
23 | COc1ccc(Cc2nccc3cc(OC)c(OC)cc23)cc1OC | inactive | inactive | inactive | inactive | inactive | inactive | inactive | inactive | inactive | inactive
24 | CC(=O)CCCCn1c(=O)c2c(ncn2C)n(C)c1=O | inactive | inactive | inactive | inactive | inactive | inactive | inactive | inactive | inactive | inactive
25 | Cc1cccc(C)c1OCC(C)N (stereo not given) |  |  | inactive |  |  | inactive |  | inactive |  | 
26 | NCCS | inactive | inactive | inactive | inactive | inactive | inactive | inactive | inactive | inactive | inactive
27 | COCCCCC(=NOCCN)c1ccc(C(F)(F)F)cc1 |  |  |  |  |  | inactive |  |  |  | 
28 | CC(=O)N[C@@H](CS)C(=O)O | inactive | inactive | inactive | inactive | inactive | inactive | inactive | inactive | inactive | inactive
29 | COc1ccccc1N1CCN(CCCNc2cc(=O)n(C)c(=O)n2C)CC1 | inactive | inactive | inactive | inactive | inactive | inactive | inactive | inactive | inactive | inactive
30 | CCN(CC)CCNC(=O)c1ccc(N)cc1 | inactive | inactive | inactive | inactive | inactive | inactive | inactive | inactive | inactive | inactive
31 | O=C(NCCN1CCOCC1)c1ccc(Cl)cc1 | inactive | inactive | inactive | inactive | inactive | inactive | inactive | inactive | inactive | inactive
32 | O=C(O)c1c(Cl)c(Cl)c(Cl)c(Cl)c1-c1c2cc(I)c(=O)c(I)c-2oc2c(I)c(O)c(I)cc12 | inactive | inactive | inactive | inactive | inactive | inactive | inactive | inactive | inactive | 
33 | Clc1ccc(Cn2c(CN3CCCC3)nc3ccccc32)cc1 | inactive | inactive | inactive | inactive | inactive | inactive | inactive | inactive | inactive | 
